From PubChem BioAssay (Tox21)
Results filed as inconclusive are left out. Calls of active or inactive are those of the source. The call rests on the fitted dose curve; in most records, active means well fitted cell-killing curve with a large enough effect in the repeat runs; inconclusive means weak or mixed curves, or effect the other way; inactive means flat fitted curve, though single readings scatter.

Test: cAMP Responsive Elements (CRE) small molecule agonists, cell-based qHTS assay: qHTS cell viability counter screen (AID 2060914);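 further: viability read after 3 h of compound exposure; nearly all actives have a fitted effect of over 50% in size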
Details: CRE-bla HEK293T viability, CellTiter-Glo luminescence, 5 h; series mostly up to 92.4 µM; activity change, negative = cytotoxicity: at the top concentration
Method in brief: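 CRE-bla HEK 293T cells, plated 18 h at 37 °C, were exposed to compounds for 3 h at 37 °C/5% CO2. Viability was then measured in the same wells by CellTiter-Glo luminescence after 30 min at room temperature.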
On the % scale 0 is the no-effect control and ±100 the full control effect; potency means the concentration at half of the fitted maximal effect.

SMILES | activity change, negative = cytotoxicity | Potency
O=C1NC(=O)c2cccc3cccc1c23 | 0.528% (inactive) | –
O=Nc1ccc(Nc2ccccc2)cc1 | 19% (inactive) | –
Cc1ccccc1C(=O)N1CC/C(=N\OS(=O)(=O)O)c2ccc(Cl)cc21 | -1.39% [at 42.5 µM] (inactive) | –
CN(C)CCCNCCC#N | -7.59% (inactive) | –
O=C(OCc1ccccc1)c1ccccc1 | – | inactive
C[C@]12CC[C@@H]3c4ccc(O)cc4C[C@@H](CCCCCCCCCS(=O)CCCC(F)(F)C(F)(F)F)[C@H]3[C@@H]1CC[C@@H]2O (stereo not given in full) | – | inactive
COc1cc(Cl)ccc1Cl | 8.97% (inactive) | –
CCCCc1ncc(/C=C(\Cc2cccs2)C(=O)O)n1Cc1ccc(C(=O)O)cc1 | -0.0271% [at 42.5 µM] (inactive) | –
CC(=O)OCCOC(C)=O | – | inactive
O=C1C=CC(=O)O1 | 0.134% (inactive) | –
C1=Cc2ccccc2C1 | -1.49% (inactive) | –
COc1cc2c3cc1Oc1cc(ccc1O)C[C@@H]1c4c(cc(OC)c(O)c4Oc4ccc(cc4)C[C@@H]3N(C)CC2)CC[N+]1(C)C | -6.86% [at 42.5 µM] (inactive) | –
C=C(C)C(N)=O | – | inactive
Cc1ccsc1/C=C/C1=NCCCN1C | 6.81% [at 42.5 µM] (inactive) | –
O=Cc1ccc(Cl)c(Cl)c1 | -10.6% (inactive) | –
COc1c2ccoc2cc2oc(=O)ccc12 | – | inactive
CC(=O)C=O | 15% (inactive) | –
CCOC(=O)NCCOc1ccc(Oc2ccccc2)cc1 | -0.0289% (inactive) | –
CC12CC3CC(C)(C1)CC(N)(C3)C2 | 0.0627% [at 42.5 µM] (inactive) | –
CC(C)(C)NCCO | 2.12% (inactive) | –

SMILES | activity change, negative = cytotoxicity | Potency
CC(=O)c1ccc2c(c1)N(CCCN1CCC(CCO)CC1)c1ccccc1S2 | 6.37% [at 42.5 µM] (inactive) | –
O=C(O)c1ccccc1-c1ccc(C(F)(F)F)cc1 | 8.02% [at 42.5 µM] (inactive) | –
CC(=O)Oc1c(C)c(C)c2c(c1C)CC[C@@](C)(CCC[C@H](C)CCC[C@H](C)CCCC(C)C)O2 | – | inactive
Oc1cc2ccccc2c2ccccc12 | – | 13.7 µM (active)
NCc1ccccc1Sc1ccccc1CO | -0.116% [at 42.5 µM] (inactive) | –
CCc1occc(=O)c1O | -0.92% (inactive) | –
CC(C)c1cccc(C(C)C)c1N | 0% (inactive) | –
COc1ccc(NC(C)=O)cc1N | – | inactive
C=CCc1cc(OC)c(O)c(C(=O)NCCO)c1 | -6.18% [at 42.5 µM] (inactive) | –
Cc1ccc(N/N=c2\c(=O)cc/c(=N\Nc3ccc(S(=O)(=O)O)cc3)c2=O)c(C)c1 | -5.84% (inactive) | –
O=C(NO)C1(NS(=O)(=O)c2ccc(Oc3ccc(F)cc3)cc2)CCOCC1 | 1.55% (inactive) | –
COC(=O)CCCCCCCC(=O)OC | 3.14% (inactive) | –
COC(=O)CCS | 8.98% (inactive) | –
CC1CNCC(C)O1 (stereo not given) | 3.53% (inactive) | –
O=C(C(=O)c1ccco1)c1ccco1 | 0.639% (inactive) | –
OC[C@]1(O)OC[C@@H](O)[C@H](O)[C@@H]1O | – | inactive
C/C(C=O)=C\c1ccccc1 | -7.37% (inactive) | –
CCC(C(=O)O)c1ccc(N2Cc3ccccc3C2=O)cc1 (stereo not given) | -8.37% [at 42.5 µM] (inactive) | –
CNC(=S)NN | -0.585% (inactive) | –
Cc1cc(CCC(=O)OCCOCCOCCOC(=O)CCc2cc(C)c(O)c(C(C)(C)C)c2)cc(C(C)(C)C)c1O | -13.6% (inactive) | –
